Measurements: PubChem BioAssay (NCI)
About 83,000 compounds went through this panel and 20% of them were active in at least one assay; those are over-represented in the sample as a whole.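 Single-dose data. Exposure time 48 hours. Values below 10 considered active.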 Calls of active or inactive are those of the source.

Assays:
Assay in all cases: NCI-60 one-dose screen, 48 h (100 = growth as untreated, 0 = no growth, -100 = all killed)
Conditions in all cases: 10 µM unless noted
[1] = system: SK-MEL-2 melanoma
[2] = system: EKVX NSCLC
[3] = system: SN12C renal
[4] = system: UO-31 renal
[5] = system: TK-10 renal
[6] = system: ACHN renal
[7] = system: CAKI-1 renal
[8] = system: A498 renal
[9] = system: CCRF-CEM leukemia
[10] = system: MOLT-4 leukemia
[11] = system: SR leukemia
[12] = system: RPMI-8226 leukemia
[13] = system: OVCAR-8 ovarian
[14] = system: OVCAR-5 ovarian
[15] = system: SK-OV-3 ovarian
[16] = system: IGROV1 ovarian
[17] = system: OVCAR-3 ovarian
[18] = system: HS 578T breast
[19] = system: NCI/ADR-RES ovarian
[20] = system: OVCAR-4 ovarian

Measured: growth

CCCCCCCS(=O)(=O)N1CCCC(C(=O)Nc2nc3ccc(NC(=O)c4ccc(F)c(OC)c4F)cc3s2)C1 (configuration not stated)
active: [13] 6.24%
inactive: [1] 58.9% | [2] 55.7% | [3] 51.3% | [4] 67.9% | [5] 85.9% | [6] 53% | [7] 59% | [8] 89.4% | [9] 50.2% | [10] 59.7% | [11] 60.6% | [12] 41.3% | [14] 65.1% | [15] 57.4% | [16] 60.3% | [17] 40.2% | [18] 25.2% | [19] 46.8%

O=C(N1c2ccccc2Sc2ccccc21)n1ccc2cccnc21
inactive: [1] 73.6% | [2] 79.3% | [3] 81.1% | [4] 55.6% | [5] 90.7% | [6] 88.2% | [7] 53.6% | [8] 109% | [9] 63.2% | [10] 38.3% | [11] 12.1% | [12] 40.4% | [13] 88.1% | [20] 65.6% | [15] 79.9% | [16] 72% | [17] 82% | [18] 70.7% | [19] 57.7%

Cc1ccc(Cc2cnc(NC(=O)c3ccc(/C=C4\SC(=S)N(C)C4=O)cc3)s2)cc1
active: [17] 3.26% | [19] -28.5%
inactive: [1] 25.6% | [2] 60% | [3] 30.8% | [4] 37.7% | [5] 61.5% | [6] 31.1% | [7] 38.4% | [8] 107% | [9] 32.3% | [10] 24.1% | [11] 30% | [12] 31.4% | [13] 35.3% | [14] 34.3% | [15] 29.3% | [16] 33% | [18] 39.2%

N/C(=N\c1nc2ccccc2s1)NC(=O)Nc1c(Cl)cccc1Cl
inactive: [2] 37.6% | [3] 30.4% | [4] 47.6% | [5] 93.8% | [6] 48.1% | [7] 32% | [8] 94.3% | [9] 30% | [10] 30% | [11] 17.2% | [12] 17.2% | [13] 49.5% | [20] 56.7% | [15] 65.2% | [16] 49.4% | [17] 28.2% | [18] 34.4%
active: [1] 6% | [19] 7.17%

O=C(CN1C(=O)/C(=C/c2ccccc2F)SC1=S)N1CCOCC1
inactive: [1] 99.1% | [2] 95.9% | [3] 72.6% | [4] 58.5% | [5] 97.8% | [6] 50.3% | [7] 85.5% | [8] 129% | [9] 41.9% | [10] 77.7% | [11] 27.9% | [12] 52.8% | [14] 91.9% | [20] 73.7% | [15] 112% | [16] 100% | [17] 52.8% | [18] 104% | [19] 92%

CC(=O)c1c(N)c(C#N)cn1-c1ccc(Cl)cc1Cl
inactive: [1] 90.4% | [2] 93.8% | [3] 100% | [4] 68.4% | [5] 160% | [6] 102% | [7] 97.1% | [8] 112% | [9] 99.3% | [10] 102% | [11] 90.8% | [12] 105% | [13] 98.2% | [15] 89.1% | [16] 96.5% | [17] 120% | [18] 110% | [19] 108%

O=c1oc2ccc(Br)cc2cc1C1=CSc2nc3sc4c(c3c(=O)n2N=C1)CCCC4
inactive: [1] 98.6% | [2] 97% | [3] 103% | [4] 69.8% | [5] 175% | [6] 99.4% | [7] 96.2% | [8] 177% | [9] 84.4% | [10] 93.2% | [11] 86.6% | [12] 101% | [14] 102% | [20] 86.1% | [15] 80.3% | [16] 90.8% | [17] 115% | [18] 93.1% | [19] 106%

COc1ccc(-c2ccnc(SCc3cc4cc(OC)ccc4[nH]c3=O)n2)cc1
active: [9] 6.65% | [10] 4.45% | [11] 4.47% | [12] 9.3% | [19] -11.4%
inactive: [1] 12.8% | [2] 34% | [3] 14.7% | [4] 21.1% | [5] 36.8% | [6] 33.6% | [7] 38.8% | [8] 79.6% | [14] 46.8% | [20] 43.3% | [15] 45.2% | [16] 33.3% | [17] 18.3% | [18] 28.2%

Nc1nnc(-c2c[nH]c3ncc(Br)cc23)c(-c2c[nH]c3ccc(F)cc23)n1
active: [10] 9.73%
inactive: [1] 25.3% | [2] 41.5% | [3] 38.8% | [4] 42.8% | [5] 67% | [6] 40.8% | [7] 42.7% | [8] 74% | [9] 42.7% | [11] 13.6% | [12] 33.7% | [13] 39% | [20] 59.6% | [15] 80.5% | [16] 37.4% | [17] 33.2% | [18] 28% | [19] 70.7%

O=C(COc1ccc(NC(=O)Nc2ccc(Cl)c(Cl)c2)cc1)N=Nc1c(O)[nH]c2ccc(Cl)cc12
active: [1] -64.9% | [2] 7.69% | [3] -30.4% | [5] 1.73% | [7] -5.97% | [8] -32.4% | [9] 8.9% | [10] -1.42% | [11] 3.93% | [12] 6.94% | [14] -28% | [20] -16.6% | [15] -22.2% | [16] -48.6% | [17] -81.7% | [18] -13.7%
inactive: [4] 56.8% | [6] 20.9% | [19] 85.2%

COc1cc(-c2ccc(/C=N/NC(=O)c3[nH]c4ccc(Br)cc4c3-c3ccccc3)o2)cc(OC)c1OC
inactive: [1] 107% | [2] 65.7% | [3] 96.3% | [4] 102% | [5] 112% | [6] 76% | [7] 74.5% | [8] 134% | [9] 69.5% | [10] 77.3% | [11] 78% | [12] 63.2% | [13] 67.2% | [20] 92.3% | [15] 92.6% | [16] 95.1% | [17] 95.6% | [19] 59%

O=C1c2c(c3c4cc(F)ccc4oc3c3[nH]c4ccc(Br)cc4c23)C(=O)N1O
active: [1] 5.56% | [4] 9.04% | [6] -33.8% | [9] 9.46% | [10] 7.83% | [11] 4.45% | [15] 4.35% | [18] -4.24%
inactive: [2] 76.5% | [3] 19.2% | [5] 137% | [7] 21.9% | [8] 119% | [12] 34.2% | [13] 19.8% | [20] 76.6% | [16] 46.3% | [17] 67.2% | [19] 30.7%

COc1cc2oc(-c3cccc(C(=O)Nc4ccc(Cl)cc4)c3)cc(=O)c2c(OCC(=O)N[C@@H](Cc2ccccc2)C(=O)O)c1OC
inactive: [1] 116% | [2] 107% | [3] 105% | [4] 90.8% | [5] 134% | [6] 97.2% | [7] 91.2% | [8] 102% | [9] 98.9% | [10] 110% | [11] 104% | [12] 101% | [13] 106% | [15] 138% | [16] 98% | [17] 117% | [18] 108% | [19] 104%

COc1c(F)ccc(C(=O)Nc2ccc3nc(NC(=O)C4CCCN(S(=O)(=O)c5ccc(Cl)cc5)C4)sc3c2)c1F (configuration not stated)
inactive: [1] 88% | [2] 85.1% | [3] 82% | [4] 62.9% | [5] 103% | [6] 86.7% | [7] 68.9% | [8] 96.4% | [9] 85.5% | [10] 38.8% | [11] 44.8% | [12] 53.8% | [13] 97.2% | [14] 97% | [15] 97.2% | [16] 72.9% | [17] 92% | [18] 60.2% | [19] 74%

O=C(COc1ccc(NC(=O)Nc2ccccc2)cc1)N=Nc1c(O)[nH]c2ccc([N+](=O)[O-])cc12
inactive: [2] 73.5% | [4] 80.2% | [5] 116% | [6] 96.2% | [7] 78.4% | [8] 133% | [9] 18.4% | [11] 19.1% | [12] 53.9% | [15] 56.7% | [16] 22.5% | [19] 113%
active: [1] -69.2% | [3] 9.08% | [10] 3.7% | [13] -30.5% | [20] 7.38% | [17] -76.9% | [18] -8.84%
